Assay outcomes deposited in PubChem BioAssay by National Center for Advancing Translational Sciences (NCATS).
Hits are enriched below; roughly 12% of the tested compounds scored in any of these assays.
Shiga inhibitor: Shiga toxin inhibition; inhibition, % at 38.7 µM; 9.2% of 290,000 active; Vero cells, Shiga toxin protein synthesis inhibition reporter; in the data active means inhibition mostly above about 28%, no sharp cut-off; inactive means mostly below about 43%; further: 0% is about no effect
FMDV inh: foot and mouth disease virus antiviral activity. FMDV antiviral cell-based qHTS. Potency, µM (top dose mostly 57.9 µM), for inactives: at the highest dose activity change, negative = inhibition, hits mostly inhibitors. 1.2% of 410,000 active. AID 1159524; calls by dose curve; tested in HEK293T cells; further: read-out not given here; potency means the concentration at half of the fitted maximal effect; on the % scale 0 is the no-effect control and ±100 the full control effect; nearly all actives have a fitted effect of over 45% in size
Sm TGR inh: blocks Schistosoma mansoni thioredoxin glutathione reductase; Q962Y6; purified TGR, DTNB reduction, TNB absorbance 405 nm; Potency, µM (top dose mostly 114 µM), inactives show top-dose activity change, negative = inhibition, most hits filed as inhibitors; 3% of 360,000 active; AID 485364; active means well fitted inhibition curve with a large enough effect; inconclusive means small, poorly fitted or top-dose-only effect; inactive means no such curve, though single readings can be large or run the other way; further: potency means the concentration at half of the fitted maximal effect; on the % scale 0 is the no-effect control and ±100 the full control effect; nearly all actives have a fitted effect of over 60% in size
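TGR 20 nM + NADPH 100 uM (dispensed conc.), cpd preinc 15 min RT; start with NADPH (500 uM addition) then DTNB (15 mM addition). Kinetic TNB absorbance, 405 nm filter. Four-parameter Hill fit across titration.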
CHX counter: counter-screen hit for Shiga toxin inhibitors, cycloheximide | AID 2314 | 12% of 300,000 active | max response, % | cell reporter, cycloheximide protein synthesis inhibition counterscreen; in the data active means max response mostly above about 13%, no sharp cut-off; inactive means mostly below about 14%; further: read at 38.3 µM for the half of the compounds with a filed dose; 0% is about no effect
* marks the source's active call; other numbers are inactive results; ? = inconclusive; · = no result shown.

SMILES | Shiga inhibitor | FMDV inh | Sm TGR inh | CHX counter
COCCC(=O)N1CCC(Oc2ccc(C(=O)NCCCC3CCCC3)cc2)CC1 | 19 | -26% | 0% | 13*
COc1ccc(C(=O)Nc2cc3c(cc2C(=O)c2ccccc2Cl)OCCO3)cc1 | · | -23% | -1% | ·
O=C(Nc1ccccc1)NC1CCCCCCC1 | · | 66% | · | ·
O=C(c1nc2ccccc2[nH]1)c1ccccc1[N+](=O)[O-] | 73* | 47% | 3% | 32*
COc1ccc(-n2c(=O)c3c(c4cc(OC)ccc4n3C)n(Cc3cc(C)ccc3C)c2=O)cc1 | · | -14% | -3% | ·
COc1ccc(CNC(=O)c2ccc(CN3C(=O)C(C)=C(c4ccc(C)cc4)S3(=O)=O)cc2)cc1 | · | -2% | -9% | ·
Cc1ccc(Cn2ncc3c4sc(C)cc4n(C)c3c2=O)cc1 | -11 | · | · | 8
COc1cc(C(=O)Oc2ccc(/C=N/NC(=O)c3ccncc3)cc2)cc(OC)c1OC | -5 | -11% | 3% | 1
COc1cc(NC(=O)c2cc(C3CC3)nc3c2c(C)nn3-c2ccc(C)cc2)cc(OC)c1 | · | -18% | 6% | ·
Cn1c(-c2ccccc2)c(/C=N/NC(=O)c2ccc(O)cc2)c2ccccc21 | 87* | 3% | 17% | 34*
O=S(=O)(Nc1nc2n(n1)C(c1ccccc1)C=C(c1ccc(Cl)cc1)N2)c1ccccc1 (stereo not given) | · | -16% | 45µM* | ·
COc1ccc(-c2cc(C)no2)cc1S(=O)(=O)Nc1c(C)cc(C)cc1C | · | 16% | ? | ·
CCN(c1ccccc1)c1nnc(NC(=O)Nc2cccc(Br)c2)s1 | · | 0% | 0% | ·
Cc1occc1C(=O)Nc1cccc(Cl)c1Cl | 48 | 0% | -16% | 24*
Cc1ccc(C(=O)N2CCN(c3ccccn3)CC2)cc1 | 2 | 3% | 12% | -3
CC(C)CC(OC(=O)c1cccs1)C(=O)NCc1ccco1 (stereo not given) | -3 | -9% | 40µM* | -1
COc1cc(/C=C/CN2CCN(Cc3ccc(C)o3)C(CCO)C2)ccc1O (stereo not given) | 14 | -18% | 13µM* | 4
O=C(Nc1ccc(F)cc1F)c1cc2nc(-c3ccco3)cc(C(F)(F)Cl)n2n1 | · | -11% | 50µM* | ·
CCOC(=O)c1ccccc1NC(=O)CN1CCCN(Cc2cccc(Cl)c2)S1(=O)=O | · | -10% | 4% | ·
COc1cccc(CNC(=O)c2ccc(-n3c(C)cc4c3CCC(C)C4)cc2)c1 (stereo not given) | · | -22% | 12% | ·
COc1ccc(C2CC(c3ccc4ccccc4c3)=NN2C(=O)CN2CCC(C(N)=O)CC2)cc1 (stereo not given) | 79* | 0% | 5% | 57*
O=C(NCc1csc(-c2cccs2)n1)Nc1ccc(F)cc1F | 21 | 34% | -5% | 7
O=C(Nc1cccc(-c2cnc3ccccc3n2)c1)c1ccncc1 | 36 | -21% | -1% | 23*
O=C(CSc1nnc(-c2ccccn2)n1Cc1ccco1)c1ccc(Cl)cc1 | -11 | -17% | 20µM* | -3
Cc1ccc(NCc2ccccc2-c2nnc(-c3ccccc3Cl)o2)c(C)c1 | · | 42% | -3% | ·
SMILES | Shiga inhibitor | FMDV inh | Sm TGR inh | CHX counter
COc1ccccc1CNC(=O)c1cn(C)c2ccc(S(=O)(=O)N(C)C3CCCCC3)cc2c1=O | · | 2% | 1% | ·
CCOC(=O)c1c(NC(=O)CSc2nc3cccnc3n2C)sc(C(C)=O)c1C | -6 | 28µM* | 3% | -3
COc1ccc(C(=O)NCCn2cc(SCC(=O)Nc3cc(C)on3)c3ccccc32)cc1OC | -23 | -24% | -23% | -3
Cc1ccc(NC(=O)CSc2nc3ccccc3n2CC(=O)N(C)C2CCCCC2)cc1C | · | -5% | 13% | ·
CCN(c1ccccc1C)S(=O)(=O)c1nnc(NC(=O)c2ccccc2C)s1 | · | 0% | ? | ·
COCCCNC(=O)c1ccc(CS(=O)(=O)Cc2cccc(C)c2)o1 | -6 | -23% | -20% | -6
CCOc1cccc(OCCn2cnc3ccccc3c2=O)c1 | 35* | 62% | -3% | 13
O=C(NN=Cc1cccc([N+](=O)[O-])c1)c1cc(-c2cccnc2)nc2ccccc12 | · | 28µM* | · | ·
CCn1ncc(Br)c1C(=O)Nc1ccc(-c2ccno2)cc1 | 7 | -8% | -3% | 9.8*
CC(C)CC(C(=O)Nc1oc(-c2ccco2)c(-c2ccco2)c1C#N)N1C(=O)c2ccccc2C1=O (stereo not given) | -3 | -10% | 56µM* | -1
Brc1ccc(-c2cn3ccccc3n2)s1 | 70* | -65% | -19% | 32*
Cc1nc(-c2cccc(NC(=O)c3ccc(Br)o3)c2)cs1 | 25 | 26% | -8% | 16
CC(=O)Cc1nsc(NC(=O)c2ccc(Br)o2)n1 | 32 | · | -23% | -3
CCCn1cc(SCC(=O)NCC2CCCO2)c2ccccc21 (stereo not given) | 42* | 30% | 2% | 25*
Nc1cccc2c1C(=O)N(CCOc1ccc(F)cc1)C2=O | 140* | 21% | -7% | 54*
O=C(Nc1nnc(C23CC4CC(CC(C4)C2)C3)s1)c1ccc(N2C(=O)CCC2=O)cc1 | -2 | -20% | ? | -1
CC1CCCN(CCCNC(=O)c2ccc3c(c2)N(Cc2cccc(Cl)c2)C(=O)c2ccccc2S3(=O)=O)C1 (stereo not given) | · | 11% | 9% | ·
CCOc1cccc(/C=C2\NC(=S)N(c3ccccc3)C2=O)c1O | 55* | 29% | -20% | 42*
O=C(Nc1ccc(Cl)cc1)Nc1nccs1 | 47* | 20% | -30% | 30*
Cc1cc(C)n(CCc2nc(-c3ccc(C)o3)cs2)n1 | 56 | 24% | 7.9µM* | -1
C[C@@H](C(=O)Nc1ccc2c(c1)OCCO2)n1c(=O)[nH]c2ccccc2c1=O | 147* | ? | -1% | 49*
O=C(NC12CC3CC(CC(C3)C1)C2)N1CCN(c2nc(-c3ccccc3)cs2)CC1 | -17 | 25µM* | 14% | -2
CC(c1ccon1)N(C)C(=O)CCc1nnc(CCCCc2ccccc2)o1 (stereo not given) | 13 | 5% | 0% | 0
COc1cccc(-c2ccc(NC(=O)C3CCCN(Cc4cnc(N(C)C)s4)C3)cc2)c1 (stereo not given) | 5 | ? | -1% | 30*
COc1ccc(/C=C/CN2CCN(CC(C)C)C(CCO)C2)cc1 (stereo not given) | 23 | -12% | -4% | 13
SMILES | Shiga inhibitor | FMDV inh | Sm TGR inh | CHX counter
COc1ccccc1NC(=O)CCNS(=O)(=O)c1ccc2c(c1)CCN2C(=O)C1CC1 | · | -3% | -1% | ·
O=C(/C=C/c1ccccc1[N+](=O)[O-])N1CCc2ccccc2C1 | 22 | 17% | 3% | 21*
COC(=O)CCn1cnc2onc(-c3cc(F)cc(F)c3)c2c1=O | · | -1% | -11% | ·
O=C(CSc1nc2ccccc2s1)c1ccc(O)cc1O | 59* | 12% | 1% | 22*
COc1ccc(N2C(=O)CS(=O)(=O)C23C(=O)N(Cc2ccccc2F)c2ccccc23)cc1Cl (stereo not given) | · | 0% | 11% | ·
CCCCNC(=S)N/N=C/c1ccccc1F | 19 | 10% | -2% | 16*
O=C(Nc1ccc(N2CCOCC2)cc1N1CCOCC1)c1ccccc1 | · | -15% | · | ·
COc1cccc(N2C(=O)NC(=O)/C(=C/c3ccc4c(c3)Cc3ccccc3-4)C2=O)c1 | 40 | 8% | ? | 19*
COc1ccccc1OCC(=O)Nc1c(C(=O)c2ccc(F)cc2)oc2ccccc12 | · | -16% | 5% | ·
Cc1ccc(N2C(=O)c3ccc(N)cc3C2=O)cc1C | 119* | 29% | -3% | 31*
COCCCNc1nc2c(-c3cccc(Br)c3)nnn2c2ccccc12 | · | 21% | -3% | ·
Cc1ccc(-n2[nH]c(C)c(C=Nc3ccc(S(=O)(=O)Nc4nccs4)cc3)c2=O)cc1 | -9 | · | -2% | -1
Cc1ccc(S(=O)(=O)N(C)CC(=O)O/N=C(\N)c2cccnc2)cc1 | · | -11% | · | ·
